Screening results deposited in PubChem by Broad Institute.
Tgondii IFNg – T. gondii growth inhibition with IFN-gamma, primary screen, cell-based | Toxoplasma gondii growth in IFN-gamma-treated host cells; hits give low values | 69,000 tested, 3.8% active | AID 1259416, 2018 | activity change, negative = inhibition, % (no concentration beside the values); in the data active = activity change below about -70%, passing the limit was not always enough;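 note: host cells are HeLa cells infected with Toxoplasma gondii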
Starred values were filed as active, the others as inactive; i = inactive. Only a selection was taken, and hits are over-represented in it overall.

SMILES | Tgondii IFNg
COc1ccc2[nH]c(=O)c(CN(C(=O)c3ccco3)C(C)C)cc2c1 | 27
CC(C)C(=O)N1CCCC2(C1)CN(c1nncs1)CCO2 (stereo not given) | 6
Cc1oc(-c2ccc(NC(=O)c3ccccc3Cl)cc2)nc1Cn1cccn1 | -100*
Cc1cccc(NC(=O)CN2C(=O)CCc3cc(S(=O)(=O)N4CCCCC4C)ccc32)c1 (stereo not given) | -62
Cc1ccccc1NC(=O)N1CC2CC(C(=O)N(C)C)C(C1)O2 (stereo not given) | -8
O=C(CSc1ccccn1)c1ccc(OCc2ccc(F)cc2)cc1 | -23
O=C(COc1ccccc1F)NCCc1csc(-c2cccc(F)c2)n1 | -26
Cc1ccc(N2CCO[C@H]3CN(C(=O)c4ccoc4)CC[C@@H]3C2)nn1 | 8
Cc1nc(N2CCCC(NC(=O)c3cnccn3)C2)[nH]c(=O)c1C (stereo not given) | 0
Cc1cc(SCc2ccc(C(=O)O)cc2)nc(SCc2ccc(Cl)cc2)n1 | 38
Cn1c(=O)c(-c2nc(-c3cccc(Cl)c3)no2)c(O)c2ccccc21 | 15
C/C=C/C(=O)Nc1ccccc1-c1ccc(-c2ccn[nH]2)cc1 | -93*
NC(=O)CSc1nnnn1C1CCCCC1 | -2
C=CCn1c(SCC(O)Cn2c3ccccc3c3ccccc32)nnc1-c1ccco1 (stereo not given) | -49
COc1cccc(S(=O)(=O)N2CCn3cnc(COCC4CC4)c3C2)c1 | 0
Cc1cc(OC(=O)N2CCOCC2)ccc1OC(=O)N1CCOCC1 | -19
Cc1oc(C2CCN(C(=O)Cc3cccs3)CC2)nc1C(=O)N1CCSCC1 | -4
O=C1CC(c2ccc(O)cc2)Oc2cc(O)cc(O)c21 (stereo not given) | 67
O=C(Cc1ccc(Cl)cc1)N1CC2(CCN(Cc3ccc(C(F)(F)F)cc3)CC2)C1 | -80*
Cc1cc(F)c(Nc2ncnc3cc(OCc4ccccc4)ccc23)cc1O | -77*
COc1cccc(N(Cc2nc(-c3cccc(Cl)c3)oc2C)S(=O)(=O)c2ccccc2)c1 | -35
CCCn1cc(C(=O)Nc2ccc(NC(=O)C(C)(C)C)c(C)c2)c(C)n1 | 149
COc1ccc(OCC(=O)N2CCC(C(=O)NCCc3csc(-c4ccccc4)n3)CC2)cc1 | 12
Cc1ccc(C(=O)Nc2ccc(-c3nc(Cn4cc(C)cn4)c(C)o3)cc2)cc1 | 62
CCn1c(=O)c(-c2nc(-c3ccccc3)no2)c(O)c2cc(F)ccc21 | -52
SMILES | Tgondii IFNg
COCCC(=O)N1CCO[C@H]2[C@H]1CC[C@H]2OCc1csc(C)n1 | -44
CC1=CC[C@@H]2CN(c3nc(C)ccc3C(N)=O)C[C@@H]2C1 | 10
O=C(Nc1ccc(CN2CCOCC2)cc1)c1cccnc1 | -1
CCc1nc(C)cc(-c2cccc3cccnc23)n1 | 1
COc1ccc(CC(=O)Nc2ccc(-c3nc(Cn4cc(C)cn4)c(C)o3)cc2)cc1 | -51
COc1ccccc1CNC(=O)c1ccc(-c2nc(CN3CCN(c4ccccc4)CC3)c(C)o2)cc1 | -109*
COCCCN(Cc1ccccn1)Cc1ccnn1C1CCCCO1 (stereo not given) | -20
CC(=O)Nc1ccc(S(=O)(=O)N2CCC(n3cnc4cccnc43)CC2)cc1 | -96*
CN1CCC(Cc2noc(CCn3cccc3)n2)CC1 | 0
CC(C)CN1C(=O)C2(NCCc3c2[nH]c2ccc(F)cc32)c2ccccc21 (stereo not given) | 256
CN(CC1COCCO1)c1nc(C(C)(C)C)nc2c1cnn2C (stereo not given) | -5
COc1ccccc1NC(=O)C(=O)NCCc1sc(-c2ccc(OC)c(OC)c2)nc1C | 29
COCCN1CCCC2(CCN(Cc3cnc(C)[nH]3)CC2)C1=O | -45
COc1cc(C)nc(OCCNC(=O)COc2ccc(Cl)cc2C)n1 | -8
COC(=O)C1=C(C)NC(C)=C(C(=O)OCCCN2CCC(c3ccccc3)(c3ccccc3)CC2)[C@@H]1c1cccc([N+](=O)[O-])c1 | -87*
CCc1ccc(Nc2nc(C(=O)NC)nc3ccccc23)cc1 | -6
O=C(c1ccc(-c2cccs2)s1)c1ccc(F)cc1F | 151
O=C(Cc1cccs1)N1CCc2c([nH]c3ccccc23)C1c1ccc(Cl)cc1 (stereo not given) | -118*
O=C(Nc1ccc(Cl)cc1)c1c(O)c2cccnc2n(-c2cccc(F)c2)c1=O | -102*
Cc1cccc(-c2ccc(C3[C@@H]4CN(C(=O)c5ccncc5)C[C@H]3N4)cc2)c1 (stereo not given in full) | -7
O=S(=O)(NCC1CCC2(CNCCOC2)O1)c1ccccc1 (stereo not given) | 7
